Source: PubChem BioAssay (National Center for Advancing Translational Sciences (NCATS))
nsP2pro primary = inhibitors of chikungunya virus nsP2 protease; Q8JUX6; FRET peptide cleavage, nsP2pro, fluorescence 1 h; Potency, µM (doses to about 24.9 µM), inactives show at the highest dose activity change, negative = inhibition, usual class: inhibitors; actives 1.1% (n = 31,000); calls by dose curve; further: nearly all actives have a fitted effect of over 60% in size
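Recombinant nsP2pro (150 nM) was preincubated with compound 15 min at room temperature in 10 mM Tris-HCl pH 8.0, 0.01% Tween 20. Peptide 2 FRET substrate (2.5 uM) was then added and fluorescence read after 1 h. Seven-point series, up to 25 uM.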
The depositor's hits bear a star; [ ] = dose if it differs, or a comment. The sample as a whole holds a higher share of hits than the screen did. On the % scale 0 is the no-effect control and ±100 the full control effect; potency means the concentration at half of the fitted maximal effect.

COc1ccc(C(=O)n2nc(-c3ccco3)nc2NCc2cccs2)cc1OC was read as nsP2pro primary 13µM*.
For NCc1ccccc1CC(=O)N[C@@H]1C(=O)N2C(C(=O)O)=C(CSc3nnnn3CC(=O)O)CS[C@H]12 the results were nsP2pro primary 12µM*.
CC(C)(O)c1cc2nc(-c3cnc(N)nc3)nc(N3CCOCC3)c2s1 was read as nsP2pro primary 43%.
Screening CC1=C(C(=O)OC(C)C)C(c2ccccc2Cl)CC(=O)N1Cc1c(F)cccc1F (stereo not given) returned nsP2pro primary 2%.
NC[C@@](O)(c1ccc(Cl)cc1)c1ccc(-c2cn[nH]c2)cc1 was read as nsP2pro primary 153%.
For O=C(Nc1cccnc1)c1ccco1 the results were nsP2pro primary 2%.
Screening C=CCc1ccc(O)c(OC)c1 returned nsP2pro primary -20%.
`O=C(NC1CCCc2c1cnn2-c1ccc(F)cc1F)c1ccc(C(=O)c2ccccc2)cc1` (stereo not given) gave nsP2pro primary -3%.
O=C1c2ccccc2NC(c2ccc(-c3ccc(F)cc3)o2)N1O (stereo not given) was read as nsP2pro primary -4%.
For CCC(C)N(C)C(=O)Cn1nc(-c2ccc(C)cc2)ccc1=O (stereo not given) the results were nsP2pro primary -1%.
Screening COc1cccc2sc(N(Cc3cccnc3)C(=O)C3COc4ccccc4O3)nc12 (stereo not given) returned nsP2pro primary -16%.
Screening CC(C)(C)c1ccc(-c2ccc(=O)n(CC(=O)NCCc3ccccc3)n2)cc1 returned nsP2pro primary 4%.
Screening c1ccc(Nc2nc3c(s2)CCCc2[nH]ncc2-3)nc1 returned nsP2pro primary -23%.
Screening CC1=C(C(=O)O)/C(=C\CO[C@@H]2O[C@H](CO)[C@@H](O)[C@H](O)[C@H]2O)C(OC(=O)/C=C/c2ccc(O)cc2)C1 (stereo not given in full) returned nsP2pro primary 14%[10 µM].
For Cc1ccc(NS(=O)(=O)c2ccc3c(c2)CCC(=O)N3)cc1F the results were nsP2pro primary 1%.
`NC(=O)Nc1cc(-c2ccc(CN3CCOCC3)c(F)c2)sc1C(=O)N[C@H]1CCCNC1` gave nsP2pro primary -5%.
O=C1O[C@H](C(O)CO)C(=O)C1=O (stereo not given in full) was read as nsP2pro primary 2%.
Screening Fc1ccccc1-c1nc2ccn(Cc3ccc(-c4ccc(C(F)(F)F)cc4C(F)(F)F)nn3)cc-2n1 returned nsP2pro primary 26%.
For COc1cc(/C=C\c2ccc(O)cc2)cc(OC)c1 the results were nsP2pro primary 2%.
CCc1nc2c(NS(=O)(=O)c3cccnc3)cccn2n1 was read as nsP2pro primary -7%.
For COc1cc2c(c(OC)c1O)C(c1ccc(O)cc1)C1C(=O)OC3C(COC(=O)C1=C2)OC(CO)(OC1OC(COC(=O)/C=C/c2ccc(OC4OC(C)C(O)C(O)C4O)cc2)C(O)C(O)C1O)C3O (stereo not given) the results were nsP2pro primary 33%[5.1 µM].
C/C(=C\c1cccc(C(F)(F)F)c1)C1Nc2cccc3cccc(c23)N1 was read as nsP2pro primary inactive.
`Cc1ccc(OCCn2c(CCNC(=O)c3ccc4cc[nH]c4c3)nc3ccccc32)cc1` gave nsP2pro primary -11%.
For CCNC(=O)O[C@H]1COCCN(c2nc3ccccc3o2)C1 the results were nsP2pro primary -4%[39.2 µM].
Cc1ccccc1C(=O)Nc1ccc2c(c1)CCCN2C(=O)c1cccs1 was read as nsP2pro primary 41%.
COCCn1c(C)cnc1CCNS(=O)(=O)c1cc(OC)ccc1OC was read as nsP2pro primary 1%.
`CCCC1CCN(C(=O)COC(=O)c2ccc(S(C)(=O)=O)c([N+](=O)[O-])c2)CC1` gave nsP2pro primary -6%.
`COc1ccccc1Oc1ccc(N(Cc2cccnc2)S(=O)(=O)CC(F)(F)F)cc1` gave nsP2pro primary 11µM*.
Screening C/C(=C(\CCO)SS/C(CCO)=C(\C)N(C=O)Cc1cnc(C)nc1N)N(C=O)Cc1cnc(C)nc1N returned nsP2pro primary 11µM*.
`C=C1C(=O)OC2/C=C(\CO)CC/C=C(\C=O)C(O)C(OC(=O)C(C)CC)C12` (stereo not given) gave nsP2pro primary -6%.
`CN(Cc1nccs1)S(=O)(=O)c1ccc(Nc2nc(-c3ccccc3)cs2)cc1` gave nsP2pro primary inactive.
For COc1ccc(C(=O)Nc2cnc(-c3ccc(Cl)cc3)nc2)cc1 the results were nsP2pro primary -1%.
For CC(C)N[C@@H]1CCn2c(=O)[nH]c3cccc(c32)[C@H]1O the results were nsP2pro primary 11µM*.
For c1ccc(Cn2cc(CN3CCN(c4ccncc4)CC3)c(-c3cc4ccccc4o3)n2)cc1 the results were nsP2pro primary inactive.
For Cc1cnc(-c2ccccc2C(C)O)nc1NCc1ccc(-c2cccnc2)cc1 (stereo not given) the results were nsP2pro primary inactive.
For CS(=O)(=O)c1ccc(CN2CCC(C(O)c3ccccn3)CC2)cc1 (stereo not given) the results were nsP2pro primary 11µM*.
O=C1c2ccccc2NC(c2ccc(-c3ccc(Br)cc3)o2)N1O (stereo not given) was read as nsP2pro primary 13µM*.
`CC(=O)N[C@@H](CC(=O)O)C(=O)N[C@@H](CCC(=O)O)C(=O)N[C@H](C(=O)N[C@H](C=O)CC(=O)O)C(C)C` gave nsP2pro primary -9%.
Screening CC1CCC(=O)CC(SCC(O)C(=O)O)CCC(=O)O1 (stereo not given) returned nsP2pro primary 11µM*.
Screening CCCCCC/C=C\CCCCCCCC(=O)O returned nsP2pro primary 10%.
For COc1ccc(CCNC(=O)C(C)C2CCOCC2)cc1OC (stereo not given) the results were nsP2pro primary -1%.
Cc1cc(=O)oc2c3c(ccc12)OCN(Cc1ccc(Cl)cc1)C3 was read as nsP2pro primary 12%.
Screening COc1cc2ncnc(Sc3nnc(C)s3)c2cc1OC returned nsP2pro primary 46%.
For CC(=C(CCOC(=O)C(C)C)SSC(CCOC(=O)C(C)C)=C(C)N(C=O)Cc1cnc(C)nc1N)N(C=O)Cc1cnc(C)nc1N the results were nsP2pro primary 11µM*.
CC(C)n1cnnc1C1CCCN1C(=O)Nc1ccccc1 (stereo not given) was read as nsP2pro primary -2%.
O=C1c2c(O)ccc(O)c2C(=O)c2c(NCCNCCO)ccc(NCCNCCO)c21 was read as nsP2pro primary 219%.
For CC1=CCC(O)C2(C)CCC3C(C)C(=O)OC3C12 (stereo not given) the results were nsP2pro primary -1%.
CC(C)c1nn2c(=O)cc(COC(=O)c3ccco3)nc2s1 was read as nsP2pro primary 13µM*.
Screening C[C@@](O)(COc1ccc(C#N)cc1)C(=O)Nc1ccc(C#N)c(C(F)(F)F)c1 returned nsP2pro primary -3%.
For CNc1nc(C(=O)N2CCc3nc(-c4ccccc4)[nH]c3C2)cs1 the results were nsP2pro primary 2%.
Screening CCC(C)C(C)(COC(N)=O)COC(N)=O (stereo not given) returned nsP2pro primary -2%.
Cc1cn2nc(C(=O)NCc3cccnc3)cc2c(=O)[nH]1 was read as nsP2pro primary inactive.
Cc1cccc(-c2cc(-c3ccccc3)nc(SCC(=O)Nc3ccccc3)c2C#N)c1 was read as nsP2pro primary -9%.
COC(=O)C1=C(C)NC(C)=C(C(=O)OCC(C)=O)C1c1ccccc1[N+](=O)[O-] (stereo not given) was read as nsP2pro primary 12µM*.
